Results as given in PubChem BioAssay (NCATS).
“And” between values parts separate entries of the source, which are not always exact repeats. Equal entries are not always repeated. Inconclusive results are not listed. The source made the active and inactive calls. Unless noted, calls come from the whole dose curve; as a rule, active = well fitted curve in the direction sought with a large enough effect; inconclusive = small, poorly fitted or top-dose-only effect, or another doubt; inactive = no such curve, though single readings can be large; an effect the other way counts as inactive or inconclusive.

Legend:
[1] = test system: Zika virus NS2B-NS3 protease; experiment: Primary screen GU AMC qHTS for Zika virus inhibitors (AID 1347154);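 note: 0% = no-inhibitor control and -100% = no-enzyme control; nearly all actives have a fitted effect of over 70% in size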
Outline: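 Unlinked Zika NS2B hydrophilic domain–NS3 protease complex at 25 nM in 10 mM Tris-HCl pH 8.0, 0.01% Tween 20, with an AMC peptide substrate. Fluorescence change (340/450 nm) over 15 min at room temperature, normalized to controls, fitted to 4-parameter Hill.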

[2] = Primary qHTS for small molecule stabilizers of the endoplasmic reticulum resident proteome: Secreted ER Calcium Modulated Protein (SERCaMP) assay (AID 1508630); note: % is set by controls: 0 for no effect and ±100 for the full control effect
Outline: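 The SH-SY5Y reporter protocol was run at 3 concentrations up to 38.3 uM (primary) or 11 concentrations (follow-up): 16 h compound, 100 nM thapsigargin for 4 h, then extracellular luciferase luminescence.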

[3] = target: Glucocorticoid receptor (Homo sapiens) (UniProt P04150); experiment: GR-GFP Redistribution (AID 450;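 active = compounds whose dose series gives a full or clear partial fitted curve of increased nuclear translocation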; note: potency is the fitted concentration of half-maximal effect); settings: U2OS GR-GFP nuclear translocation, laser cytometry, 2 h
Sequence of Glucocorticoid receptor (Homo sapiens) (P04150 whole entry, looked up, the tested form may be a part): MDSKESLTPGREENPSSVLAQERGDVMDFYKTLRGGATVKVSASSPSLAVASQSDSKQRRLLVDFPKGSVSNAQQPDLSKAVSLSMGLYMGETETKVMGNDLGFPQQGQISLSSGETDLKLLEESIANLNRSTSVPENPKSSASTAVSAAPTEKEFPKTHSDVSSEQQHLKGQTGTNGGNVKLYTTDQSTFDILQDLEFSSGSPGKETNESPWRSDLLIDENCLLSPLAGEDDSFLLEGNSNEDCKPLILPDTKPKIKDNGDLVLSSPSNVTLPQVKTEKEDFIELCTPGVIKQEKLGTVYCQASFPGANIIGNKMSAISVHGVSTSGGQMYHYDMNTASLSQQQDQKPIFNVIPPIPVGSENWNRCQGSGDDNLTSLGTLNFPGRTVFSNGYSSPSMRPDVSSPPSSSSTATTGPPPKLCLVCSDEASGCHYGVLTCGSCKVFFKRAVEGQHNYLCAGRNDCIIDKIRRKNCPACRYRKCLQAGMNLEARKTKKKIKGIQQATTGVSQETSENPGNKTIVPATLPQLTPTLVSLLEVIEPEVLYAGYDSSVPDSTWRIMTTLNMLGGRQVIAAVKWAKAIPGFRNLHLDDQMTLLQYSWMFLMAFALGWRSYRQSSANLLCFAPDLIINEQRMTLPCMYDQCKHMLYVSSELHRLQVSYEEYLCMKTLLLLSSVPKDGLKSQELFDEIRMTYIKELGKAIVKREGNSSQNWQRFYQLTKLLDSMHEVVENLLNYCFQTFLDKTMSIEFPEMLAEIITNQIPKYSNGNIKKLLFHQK

[4] = target: Glucocorticoid receptor (Homo sapiens) (UniProt P04150); experiment: GR-EFC Redistribution (AID 451; calls by dose curve; note: potency is the fitted concentration of half-maximal effect); settings: CHO-K1 GR-EFC translocation, beta-gal luminescence, 2 h
Outline: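 CHO-K1 cells expressing nuclear EA and GR-ED fragments of b-gal; compounds titrated up to 46 uM final, 2 h at 37 C. GR nuclear translocation read as complemented b-gal luminescence after 1 h RT detection.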

[5] = target: Mitogen-activated protein kinase 10 (Mus musculus) (UniProt Q61831); experiment: JNK3 AlphaScreen Assay (AID 530; active = well fitted curve in either direction with a large enough effect, not every such curve was filed as active;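 note: kinase came from lysate of stimulated human HepG2 cells; signal reports phosphorylation of biotinylated GST-cJun 1-79 at Ser73 with 10 µM ATP; % is set by controls: 0 for no effect and ±100 for the full control effect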)
Outline: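 HepG2 lysate (IL-1b/TNFa pre-activated) + biotin-GST-cJun 1-79 + anti-pSer73 cJun; cpd titration, 15 min RT; ATP 10 uM start; Tris pH 7.6, MgCl2, DTT, vanadate; beads in EDTA buffer; AlphaScreen.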

[6] = target: Cytochrome P450 2C9 (Homo sapiens) (UniProt P11712); experiment: qHTS Assay for Inhibitors and Substrates of Cytochrome P450 2C9 (AID 883); note: potency is the fitted concentration of half-maximal effect; nearly all actives have a fitted effect of over 60% in size
Outline: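 10nM CYP2C9 + 100uM Luciferin-H (=KM), 25mM KPO4; cpd 10 min 37C; NADPH regen, 60 min 37C; stop/detect with P450 Glo-Buffer 20 min; luminescence. Norm. to 57uM sulphaphenazole as full inhibition.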

[7] = target: Cytochrome P450 2C19 (Homo sapiens) (UniProt P33261); experiment: qHTS Assay for Inhibitors and Substrates of Cytochrome P450 2C19 (AID 899); note: nearly all actives have a fitted effect of over 60% in size; note: potency is the fitted concentration of half-maximal effect
Sequence of Cytochrome P450 2C19 (Homo sapiens) (P33261 whole entry, looked up): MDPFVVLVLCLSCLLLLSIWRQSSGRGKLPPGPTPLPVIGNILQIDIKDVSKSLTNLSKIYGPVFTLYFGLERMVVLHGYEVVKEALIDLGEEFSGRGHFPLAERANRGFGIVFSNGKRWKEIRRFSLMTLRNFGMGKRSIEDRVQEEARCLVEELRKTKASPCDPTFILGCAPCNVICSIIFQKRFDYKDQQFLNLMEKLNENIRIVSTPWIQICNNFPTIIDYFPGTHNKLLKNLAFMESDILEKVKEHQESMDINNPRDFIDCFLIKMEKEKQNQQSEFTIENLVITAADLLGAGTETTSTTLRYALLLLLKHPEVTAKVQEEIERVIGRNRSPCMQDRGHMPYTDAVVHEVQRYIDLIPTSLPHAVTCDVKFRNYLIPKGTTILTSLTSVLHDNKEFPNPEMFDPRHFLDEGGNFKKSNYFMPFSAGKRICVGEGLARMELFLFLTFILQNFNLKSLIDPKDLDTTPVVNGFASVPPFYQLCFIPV
Outline: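 Luminescent read-out of luciferin formed from Luciferin-H EGE (10uM, equal to KM). Enzyme 5nM in 50mM KPO4; compound added, 10 min at 37C, then NADPH regenerating system for 60 min at 37C. Full inhibition defined by 57uM ketoconazole.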

[8] = target: Ubiquitin carboxyl-terminal hydrolase 1 (Homo sapiens) (UniProt O94782); experiment: Inhibitors of USP1/UAF1: Pilot qHTS (AID 504865);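 note: rhodamine fluorescence freed from ubiquitin-rhodamine substrate followed over time; top concentration of the series differs between compounds; % is set by controls: 0 for no effect and ±100 for the full control effect; nearly all actives have a fitted effect of over 35% in size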
Sequence of Ubiquitin carboxyl-terminal hydrolase 1 (Homo sapiens) (O94782 whole entry, looked up): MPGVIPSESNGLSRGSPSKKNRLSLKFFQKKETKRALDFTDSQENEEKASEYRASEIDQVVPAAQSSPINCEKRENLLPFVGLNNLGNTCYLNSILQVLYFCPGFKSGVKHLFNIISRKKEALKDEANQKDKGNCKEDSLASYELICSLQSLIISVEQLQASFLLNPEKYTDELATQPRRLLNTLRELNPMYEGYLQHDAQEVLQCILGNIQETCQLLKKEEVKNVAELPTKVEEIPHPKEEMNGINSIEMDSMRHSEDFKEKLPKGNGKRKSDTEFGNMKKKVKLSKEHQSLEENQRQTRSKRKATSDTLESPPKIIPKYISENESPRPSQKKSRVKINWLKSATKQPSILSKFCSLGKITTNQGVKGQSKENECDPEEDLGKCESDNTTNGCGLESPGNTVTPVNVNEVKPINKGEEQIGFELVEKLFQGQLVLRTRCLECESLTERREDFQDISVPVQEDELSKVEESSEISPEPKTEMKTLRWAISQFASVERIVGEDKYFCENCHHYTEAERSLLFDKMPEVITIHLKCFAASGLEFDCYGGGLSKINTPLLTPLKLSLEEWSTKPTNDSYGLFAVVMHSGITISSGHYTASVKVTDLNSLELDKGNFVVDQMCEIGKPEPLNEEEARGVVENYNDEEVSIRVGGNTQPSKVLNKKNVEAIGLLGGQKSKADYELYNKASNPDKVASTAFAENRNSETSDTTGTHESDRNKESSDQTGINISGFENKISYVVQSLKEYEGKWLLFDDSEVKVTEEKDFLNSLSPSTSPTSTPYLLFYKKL
Outline: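 Kinetic fluorescence assay: 1nM USP1/UAF1, 15 min compound preincubation, then 150nM Ub-Rho; 480/540 nm.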

[9] = target: DNA dC->dU-editing enzyme APOBEC-3G (Homo sapiens) (UniProt Q9HC16); experiment: qHTS for inhibitors of Vif-A3G interactions: Validation (AID 588379); note: 0% is about no effect
Sequence of DNA dC->dU-editing enzyme APOBEC-3G (Homo sapiens) (Q9HC16 whole entry, looked up): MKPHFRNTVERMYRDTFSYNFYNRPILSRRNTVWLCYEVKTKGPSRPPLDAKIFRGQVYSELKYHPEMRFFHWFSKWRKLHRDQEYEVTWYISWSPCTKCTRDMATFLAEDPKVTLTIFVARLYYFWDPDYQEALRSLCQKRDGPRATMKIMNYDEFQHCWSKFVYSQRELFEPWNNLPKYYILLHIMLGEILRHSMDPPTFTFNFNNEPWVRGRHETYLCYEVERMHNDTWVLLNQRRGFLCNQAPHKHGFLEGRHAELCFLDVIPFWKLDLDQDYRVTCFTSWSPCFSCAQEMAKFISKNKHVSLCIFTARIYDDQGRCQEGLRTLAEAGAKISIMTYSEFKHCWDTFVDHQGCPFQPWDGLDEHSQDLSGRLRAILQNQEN
Outline: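 Yellow fluorescence (Ex 488, Em 500-530) of Vif-coexpressing HeLa A3G-eYFP cells, scanned by Acumen cytometer, reports blocked A3G degradation. Cells plated at 700/well overnight at 37 deg C before compound addition, then a further overnight compound incubation at 37 deg C.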

[10] = Counterscreen qHTS for small molecule stabilizers of the endoplasmic reticulum resident proteome: GLuc-NoTag assay (AID 1508627);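 note: SH-SY5Y cells given compound then 100 nM thapsigargin to empty ER calcium; 0% = thapsigargin alone and -100% = DMSO vehicle control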
Outline: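 Counterscreen line: SH-SY5Y-GLuc-NoTag. Seed, 5 h; compound, 19 h; thapsigargin 100 nM, 4 h; 37C/5% CO2. Readout: secreted GLuc luminescence, coelenterazine 0.07x final, no lysis.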

[11] = target: Cytochrome P450 1A2 (Homo sapiens) (UniProt P05177); experiment: p450-cyp1a2 (AID 410; calls by dose curve; note: potency is the fitted concentration of half-maximal effect)
Sequence of Cytochrome P450 1A2 (Homo sapiens) (P05177 whole entry, looked up): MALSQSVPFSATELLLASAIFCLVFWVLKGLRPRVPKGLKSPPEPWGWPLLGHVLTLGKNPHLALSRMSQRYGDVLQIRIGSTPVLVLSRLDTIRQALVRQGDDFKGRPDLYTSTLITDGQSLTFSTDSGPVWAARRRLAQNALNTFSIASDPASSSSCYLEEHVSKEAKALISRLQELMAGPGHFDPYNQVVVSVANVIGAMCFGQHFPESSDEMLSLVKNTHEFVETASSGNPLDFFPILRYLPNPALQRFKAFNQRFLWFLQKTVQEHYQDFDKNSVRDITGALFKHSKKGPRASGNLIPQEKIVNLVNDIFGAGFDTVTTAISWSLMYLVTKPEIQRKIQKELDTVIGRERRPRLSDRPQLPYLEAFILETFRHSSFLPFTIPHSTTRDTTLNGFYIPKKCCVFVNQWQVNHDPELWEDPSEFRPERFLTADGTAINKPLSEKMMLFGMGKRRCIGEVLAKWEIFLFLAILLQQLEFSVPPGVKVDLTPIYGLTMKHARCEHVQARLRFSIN
Outline: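 Read-out is luminescence from luciferin produced by CYP1A2 demethylation of Luciferin-ME (100uM, at Km). Detection reagent stopped the 60 min NADPH-dependent reaction; signals were normalized to 57 uM furafylline.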

[12] = target: Cytochrome P450 3A4 (Homo sapiens) (UniProt P08684); experiment: qHTS Assay for Activators of Cytochrome P450 3A4 (AID 885); note: nearly all actives have a fitted effect of over 65% in size
Sequence of Cytochrome P450 3A4 (Homo sapiens) (P08684 whole entry, looked up): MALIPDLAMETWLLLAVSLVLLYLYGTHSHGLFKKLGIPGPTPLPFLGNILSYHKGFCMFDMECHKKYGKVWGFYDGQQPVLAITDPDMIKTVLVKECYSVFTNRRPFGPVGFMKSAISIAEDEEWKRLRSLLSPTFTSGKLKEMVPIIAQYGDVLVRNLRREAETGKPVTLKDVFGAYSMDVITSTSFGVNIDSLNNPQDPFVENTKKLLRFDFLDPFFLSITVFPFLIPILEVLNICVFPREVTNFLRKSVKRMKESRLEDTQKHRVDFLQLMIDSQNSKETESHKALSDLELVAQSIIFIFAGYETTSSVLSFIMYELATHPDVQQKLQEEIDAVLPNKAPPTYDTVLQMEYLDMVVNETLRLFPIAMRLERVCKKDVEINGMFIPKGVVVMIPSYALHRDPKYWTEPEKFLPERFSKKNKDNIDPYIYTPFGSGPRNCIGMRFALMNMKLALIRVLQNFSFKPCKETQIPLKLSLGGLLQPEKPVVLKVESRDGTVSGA
Outline: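 Human CYP3A4 dealkylates Luciferin-PPXE to luciferin, which luciferase detection converts to light. Substrate was at its KM (25uM), buffer 200mM KPO4, reaction 60 min at RT.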

[13] = Confirmatory qHTS for small molecule stabilizers of the endoplasmic reticulum resident proteome: Secreted ER Calcium Modulated Protein (SERCaMP) assay (AID 1508628); note: nearly all actives have a fitted effect of over 40% in size; note: potency is the fitted concentration of half-maximal effect
Outline: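 GLuc-SERCaMP-expressing SH-SY5Y cells, pretreated 16 h with compound, are challenged with thapsigargin to empty ER calcium stores; after 4 h, coelenterazine is added directly to the medium and luminescence is imaged.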

[14] = target: Lysosomal acid glucosylceramidase (Homo sapiens) (UniProt P04062); experiment: Glucocerebrosidase-p2 (AID 348; in the data active = potency below about 10 µM; note: potency is the fitted concentration of half-maximal effect); settings: purified GBA, blue fluorogenic substrate, 40 min
Outline: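 Normal human glucocerebrosidase (0.2 nM) with blue fluorogenic substrate (80 uM final) in citrate/phosphate pH 5.9 with 10mM sodium taurocholate, 0.01% tween-20; 40 min RT, NaOH/glycine stop; fluorescence Ex 365/Em 440; AC50 from a titration from 0.6 nM upwards.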

[15] = AP1 Signaling Pathway (AID 357; active = well fitted curve in either direction with a large enough effect, not every such curve was filed as active; note: % is set by controls: 0 for no effect and ±100 for the full control effect); settings: ME-180 AP-1-bla reporter, EGF-induced, beta-lactamase ratio, 5 h
Outline: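 AP-1-bla ME-180 cells with beta-lactamase reporter under AP-1 response element, stimulated with EC50 EGF; compounds titrated, 5 hours at 37 degrees Celsius. CCF4 read at 460/530 nm ratio; positive and negative modulators judged by AC50.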

[16] = NFAT Signaling Pathway (AID 444; active = well fitted curve in either direction with a large enough effect, not every such curve was filed as active;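 note: carbachol stimulus at about its EC50 of 1 µM final; % is set by controls: 0 for no effect and ±100 for the full control effect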); settings: Jurkat NFAT-bla M1, carbachol, beta-lactamase ratio, 5 h
Outline: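 Jurkat cells with NFAT-driven β-lactamase reporter and co-expressed M1 receptor, stimulated with carbachol (final 1 uM, ~EC50), compound titration, 5 h at 37 °C. CCF4 loaded 1 h at RT; 460/530 nm ratio gave %activity and AC50.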

[17] = Stat Signaling Pathway (AID 446; active = well fitted curve in either direction with a large enough effect, not every such curve was filed as active); settings: ME-180 (cervical carcinoma) SIE beta-lactamase reporter, IL-6 stimulated, 5 h
Outline: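 Normalization used AC90 stimulation (300 pM IL-6) and AC90 inhibition (125 nM pan-JAK inhibitor at 40 pM IL-6). The underlying signal is SIE-driven beta-lactamase in ME-180 cells after 5 h IL-6 exposure with compound.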

[18] = target: 3',5'-cyclic-AMP phosphodiesterase 4B (Homo sapiens) (UniProt Q07343); experiment: qHTS Assay for Inhibitors of PDE-IV (AID 607; active = well fitted activation curve with a large enough effect in the main read-out, with a control signal flat, not every such curve was filed as active; note: % of control where 0% means no effect)
Sequence of 3',5'-cyclic-AMP phosphodiesterase 4B (Homo sapiens) (Q07343 whole entry, looked up): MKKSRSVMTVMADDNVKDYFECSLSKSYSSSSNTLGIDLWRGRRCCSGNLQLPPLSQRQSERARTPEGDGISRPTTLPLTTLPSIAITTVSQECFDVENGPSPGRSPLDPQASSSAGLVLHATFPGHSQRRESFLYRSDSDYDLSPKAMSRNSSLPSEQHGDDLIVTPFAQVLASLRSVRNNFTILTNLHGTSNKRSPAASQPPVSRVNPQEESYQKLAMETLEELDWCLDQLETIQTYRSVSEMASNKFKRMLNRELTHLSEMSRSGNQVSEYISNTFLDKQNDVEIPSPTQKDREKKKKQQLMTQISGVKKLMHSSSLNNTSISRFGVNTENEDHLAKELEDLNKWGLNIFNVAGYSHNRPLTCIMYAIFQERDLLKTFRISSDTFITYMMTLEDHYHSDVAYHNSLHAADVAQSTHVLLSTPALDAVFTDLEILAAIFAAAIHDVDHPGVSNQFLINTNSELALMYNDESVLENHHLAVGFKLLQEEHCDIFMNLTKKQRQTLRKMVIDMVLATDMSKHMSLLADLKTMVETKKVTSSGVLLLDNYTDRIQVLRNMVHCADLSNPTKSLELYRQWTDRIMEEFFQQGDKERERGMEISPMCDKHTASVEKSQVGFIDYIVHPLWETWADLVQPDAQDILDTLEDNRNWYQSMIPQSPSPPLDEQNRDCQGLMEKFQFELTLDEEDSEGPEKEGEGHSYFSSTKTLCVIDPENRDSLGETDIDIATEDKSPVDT
Outline: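 HEK293 ACTOne cells with CNG channel (1000/well), endogenous PDE4; membrane potential dye, compounds up to 22.9 uM final. Fluorescence Ex 535/Em 590; RO 20-1724 (100 uM final) as reference.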

[19] = target: Guanine nucleotide-binding protein G(i) subunit alpha-1 (Homo sapiens) (UniProt P63096); experiment: qHTS Assay for Inhibitors of RGS12 GoLoco Motif Activity (Green Fluorophore) (AID 879);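 note: 0% = labeled peptide with Gαi1 and full inhibition = labeled peptide alone without protein; negative values mean loss of peptide binding seen as reduced polarization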
Sequence of Guanine nucleotide-binding protein G(i) subunit alpha-1 (Homo sapiens) (P63096 whole entry, looked up): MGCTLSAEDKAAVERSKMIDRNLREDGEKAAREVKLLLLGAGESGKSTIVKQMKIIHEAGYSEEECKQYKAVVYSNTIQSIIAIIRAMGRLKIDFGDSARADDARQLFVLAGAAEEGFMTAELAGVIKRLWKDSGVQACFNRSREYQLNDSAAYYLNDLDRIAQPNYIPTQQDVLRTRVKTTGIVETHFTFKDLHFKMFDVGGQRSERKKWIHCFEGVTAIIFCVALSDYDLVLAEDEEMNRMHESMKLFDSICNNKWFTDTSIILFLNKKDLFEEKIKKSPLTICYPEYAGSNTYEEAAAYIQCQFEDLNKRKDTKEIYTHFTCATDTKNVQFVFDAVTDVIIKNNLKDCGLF
Outline: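 A drop in FITC polarization marked displacement of the FITC-tagged RGS12 GoLoco peptide (10 nM) from Gαi1 (50 nM). Compounds were incubated 10 min at room temperature in Tris pH 7.5 buffer containing 150 mM NaCl, 0.1 mM GDP and 0.05% NP40; unlabeled peptide titration served as control.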

[20] = qHTS Assay for Identification of Small Molecule Agonists for Thrombopoietin (TPO) Signaling Pathway (AID 917); note: % is set by controls: 0 for no effect and ±100 for the full control effect
Outline: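 Quantitative HTS for pathway activators: compounds were pin-transferred onto IL-3-starved Ba/F3 cells expressing human TPO receptor, TPO was added at its EC50 (26 pM final), and after 24 hrs at 37 C reporter luciferase was measured.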

[21] = target: Pyruvate kinase (Leishmania mexicana) (UniProt Q27686); experiment: qHTS Validation Assay for Inhibitors of Leishmania Mexicana Pyruvate Kinase (AID 945);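 note: 0% = DMSO only neutral control wells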
Outline: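 Pyruvate kinase activity of E451W LmPYK (0.2 nM) was followed as ATP output after 1 h at room temperature with 0.5 mM PEP and 0.1 mM ADP, detected by PKLight luminescence.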

[22] = target: Pyruvate kinase PKM (Homo sapiens) (UniProt P14618); experiment: qHTS Assay for Activators of Human Muscle Pyruvate Kinase (AID 954; active = well fitted curve in the direction sought with a large enough effect, not every such curve was filed as active;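 note: 0% = uninhibited enzyme and -100% = no enzyme or full thiadiazolimine inhibition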)
Outline: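 Compound pinned into substrate mix (0.5 mM PEP, 0.1 mM ADP), then 0.1 nM PKM2 added; 1 h, RT. Stop/detection luciferase reagent added, luminescence read. Normalized to no-inhibition and no-enzyme or reference-inhibitor controls.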

[23] = target: alpha-glucosidase (Oryza sativa, rice) (UniProt Q653V4); experiment: Counterscreen for Glucocerebrosidase Inhibitors: qHTS Assay for Rice alpha-Glucosidase at pH 5.0 (AID 997);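 note: 0% = full activity with enzyme and -100% = basal without enzyme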
Outline: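 Endpoint fluorogenic assay at pH 5.0: compounds (0.7 nM to 77 uM) titrated against 4 nM rice enzyme and 400 uM 4-MU-alpha-glucoside for 20 min at room temperature; NaOH/glycine stop, read ex 365/em 440 nm, Hill-fitted AC50.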

[24] = qHTS Assay for Lipid Storage Modulators (AID 1519; calls by dose curve); settings: Drosophila S3 cells, BODIPY lipid droplet/cell ratio, laser cytometry, cells loaded with oleic acid
Outline: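 Cells seeded at 5,000 per well were treated with compounds over a concentration series and loaded with oleic acid (400 uM, as added). Lipid droplet fluorescence (488 nm excitation, 500-530 nm channel) was read by laser-scanning cytometry and normalized to 20 uM Triacsin C.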

CCCCCCCCCC(=O)N[C@H](CN1CCOCC1)[C@H](O)c1ccccc1
inactive: activity change, negative = inhibition [1] 6.71% [at 6.83 µM] | activity change, negative = inhibition [2] 9.26% [at 3.88 µM]

CC1c2ccccc2CN1CC1=NCCN1 (stereo unspecified)
inactive: Potency [1] | Potency [2]

COc1cc(N)c(Cl)cc1C(=O)N[C@H]1CCN(CCCOc2ccc(F)cc2)C[C@@H]1OC
active: Potency [6] 1 µM | Potency [7] 0.794 µM
inactive: Potency [3] > 46 µM | Potency [4] > 46 µM | Potency [5] | Potency [8] | Potency [9] | Potency [1] | Potency [10]

CCCCCCCCCCCCCCCCOCC(CO)OC (stereo unspecified)
inactive: activity change, negative = inhibition [1] 21.3% [at 6.83 µM] | activity change, negative = inhibition [2] -17.7% [at 3.88 µM]

CCOC(=O)c1c(C)[nH]c2ccc3c(c12)CN1CCc2cc(OC)ccc2[C@@H]1O3
active: Potency [11] 0.158 µM
inactive: Potency [3] > 46 µM | Potency [4] > 46 µM | Potency [5] | Potency [12] | Potency [7] | Potency [8] | Potency [9] | Potency [1] | Potency [13]

CO[C@H]1C[C@@H]2CC[C@@H](C)[C@@](O)(O2)C(=O)C(=O)N2CCCC[C@H]2C(=O)OC([C@H](C)C[C@@H]2CC[C@@H](O)[C@H](OC)C2)CC(=O)[C@H](C)/C=C(\C)[C@@H](O)[C@@H](OC)C(=O)[C@H](C)C[C@H](C)/C=C/C=C/C=C/1C (stereo partly specified)
inactive: Potency [1] | Potency [2]

CC(N)(C(=O)O)c1ccc(-c2nn[nH]n2)cc1 (stereo unspecified)
inactive: Potency [1] | Potency [2]

CCCCC/C=C\C/C=C\CCCCCCCCCC(=O)O
inactive: activity change, negative = inhibition [1] -1.98% [at 6.83 µM] | activity change, negative = inhibition [2] -7.65% [at 3.88 µM]

CN(C)C/C=C(\c1ccc(Br)cc1)c1cccnc1
-7.55%: max response ([24]; measured here: cell count channel max response)
inactive: Potency [14] > 11.4 µM | activity change, negative = inhibition ([15]; at 7.69 µM (top of the series)) 5.82% | activity change, negative = inhibition ([15]; at 17.2 µM (top of the series)) 4.78% | activity change, negative = inhibition ([15]; at 38 µM (top of the series)) 14.9% | activity change, negative = inhibition ([16]; at 7.69 µM (top of the series)) -7.27% | activity change, negative = inhibition ([16]; at 17.2 µM (top of the series)) -12.7% | activity, negative = inhibition ([17]; at 7.69 µM (top of the series)) 3.29% | activity, negative = inhibition ([17]; at 17.2 µM (top of the series)) 7.82% | activity, negative = inhibition ([17]; at 38 µM (top of the series)) -15.8% | Potency [3] > 46 µM and > 20.6 µM | Potency [4] > 46 µM and > 20.6 µM and > 9.22 µM | Potency [5] | Potency [18] | outcome [19] | Potency [20] | Potency [21] | outcome [22] | outcome [23] | activity change, negative = inhibition ([24]; at 25.7 µM (top of the series)) -2.94% | Potency [8] | Potency [9] | Potency [1]
active: Potency [13] 44.7 µM
-11.6%: max response ([24]; measured here: lipid channel max response)
